Test results reported in PubChem BioAssay (Tox21).
Results filed as inconclusive are left out. Entries that show only a call come without a potency. Activity calls are given as the source filed them. Calls follow the shape of the dose curve; as a rule, active = well fitted cell-killing curve with a large enough effect in the repeat runs; inconclusive = weak or mixed curves; inactive = flat fitted curve, though single readings scatter.

test: qHTS RealTime-Glo MT Cell Viability Assay in HepG2 cells - 24 hour (AID 1224867); conditions: RealTime-Glo luminescence; series mostly up to 76.8 µM; also: nearly all actives have a fitted effect of over 50% in size
Excerpt: U.S. Tox21 Program National Center for Advancing Translational Sciences [NCATS] NIH Chemical Genomics Center [NCGC] U.S. Environmental Protection Agency [EPA] National Institutes of Environmental Health Sciences [NIEHS] National Toxicology Program [NTP] U.S. Food and Drug Administration [FDA] Tox21 Assay Overview: Measure of cell viability is critical in the cell-base assay. Analysis of cell viability is necessary for the characterization of cell responses to cytotoxic drugs and environmental stress. A RealTime-Glo MT Cell Viability Assay to monitor cell viability in real time of continues cell culture during 40 hours of compound treatment was used to screen Tox21 10K library compounds in HepG2 cells. The RealTime-Glo MT Cell Viability Assay is a nonlytic, homogeneous, bioluminescent method to measure cell viability in real time using a simple, plate-based method. The assay involves adding NanoLuc luciferase and a cell-permeant prosubstrate to cells in culture. Viable cells reduce the proprietary prosubstrate to generate a substrate for NanoLuc luciferase. This substrate diffuses from cells into the surrounding culture medium, where it is rapidly used by the NanoLuc Enzyme to produce a luminescent signal. The signal correlates with the number of viable cells, making the assay well suited for cytotoxicity studies.
Tox21 Assay Protocol Summary: The mixture of HepG2 cell suspension and reagents were dispensed at 600cells/6 ul/well in 1536-well tissue culture treated black solid bottom plates using a Multidrop dispenser. After the assay plates were incubated at a 37 C/5% CO2 incubator for 5 hours, 23 nL of compounds dissolved in DMSO, positive and negative controls was transferred to the assay plate by a pintool work station. The plates were incubated at 37 C for 40 hours. The luminescence intensity were measured at 0h, 8h, 16h, 24h, 32h and 40h time points using ViewLux plate reader during compound treatment.

SMILES	Potency
CC(C)C(=O)OCC(C)(C)C(OC(=O)C(C)C)C(C)C (stereo not given)	inactive
CCN(CC)C(=O)/C(Cl)=C(\C)OP(=O)(OC)OC	inactive
CCCCN(CCCC)N=O	inactive
C1=Cc2cccc3cccc1c23	inactive
CCOP(=S)(OCC)O/N=C(\C#N)c1ccccc1	inactive
CCN(CC)N=O	inactive
O=C(O)CC[N+](=O)[O-]	inactive
CCC(=O)O[C@H]1CC[C@H]2[C@@H]3CCC4=CC(=O)CC[C@]4(C)[C@H]3CC[C@]12C	inactive
S=C1NCCN1	inactive
COP(=O)(OC)OC	inactive
N#CC(Br)Br	inactive
Oc1c(Cl)c(Cl)c(Cl)c(Cl)c1Cl	inactive
C[C@]12CCC(=O)C(O)=C1CC[C@@H]1[C@@H]2CC[C@]2(C)C(=O)CC[C@@H]12	inactive
Cc1ccccc1[N+](=O)[O-]	inactive
CC(C)(C)c1ccccc1O	inactive
O=C(Nc1ccc(Br)cc1)c1cc(Br)cc(Br)c1O	inactive
CNC(=O)N(C)c1nnc(C(C)(C)C)s1	inactive
Nn1cnnc1	inactive
Oc1ccc(-c2ccccc2)cc1	inactive
COC(=O)c1sccc1S(=O)(=O)NC(=O)Nc1nc(C)nc(OC)n1	inactive

SMILES	Potency
Nc1ccc(Cl)cc1N	inactive
CCC(C)(C)c1ccc(O)cc1	inactive
COc1ccc(C=O)cc1	inactive
CCOc1cc(Oc2ccc(C(F)(F)F)cc2Cl)ccc1[N+](=O)[O-]	inactive
CCOCN(C(=O)CCl)c1c(C)cccc1CC	inactive
NCc1cccnc1	inactive
Brc1ccc(Oc2cc(Br)c(Br)cc2Br)c(Br)c1	inactive
CC(C)Oc1cc(-n2nc(C(C)(C)C)oc2=O)c(Cl)cc1Cl	inactive
CNC(=O)Oc1cccc2c1OC(C)(C)O2	inactive
CC(C)N(C(=O)SCC(Cl)=C(Cl)Cl)C(C)C	inactive
CCCCN(CC)c1c([N+](=O)[O-])cc(C(F)(F)F)cc1[N+](=O)[O-]	inactive
COP(=S)(OC)Oc1cc(Cl)c(Cl)cc1Cl	inactive
CN(C)C(=O)Nc1ccc(Cl)cc1	inactive
O=C1C=CC(=O)C=C1	inactive
c1ccc(-c2cccc(-c3ccccc3)c2)cc1	inactive
C=C(C)C(=O)OCC1CO1 (stereo not given)	inactive
N#CCCCl	inactive
O=C(NC(=O)c1c(F)cccc1F)Nc1ccc(Cl)cc1	inactive
CCCCCCCCOC(=O)c1ccccc1C(=O)OCCCCCCCC	inactive
O=[N+]([O-])c1c(Cl)c(Cl)c(Cl)c(Cl)c1Cl	inactive
